Experiment [1] deals with human Thromboxane A2 Receptor (TXA2), TBXA2R (gene 6915) (UniProt P21731). In words: NVS_GPCR_hTXA2: NovaScreen (NVS) G Protein-Coupled Receptor Assay for human Thromboxane A2 Receptor (TXA2) (AID 2283282).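 Also: actives reduce bound radioligand signal relative to DMSO baseline.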 In short, it runs like this:
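Human platelet-derived receptor preparation incubated with test chemical and radiolabelled ligand for 1 hour, cell-free. Bound label was separated by filtration and counted; displacement relative to DMSO controls gave activity, screened at 25 uM, then titrated.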

The target in experiment [2] is mouse Cholecystokinin, CCK1 Receptor (CCKA), Cckar (gene 12425) (UniProt O08786). In words: NVS_GPCR_mCCKAPeripheral: NovaScreen (NVS) G Protein-Coupled Receptor Assay for mouse Cholecystokinin, CCK1 Receptor (CCKA) (AID 2283285). In short, it runs like this: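 Chemicals were first screened in duplicate at 25 uM, with those meeting threshold (e.g., 30% inhibition) retested in singleton concentration series to 50 uM maximum. Binding of radioligand to mouse pancreatic membranes was read after 2 h by filtration and scintillation counting.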
mouse Cholecystokinin, CCK1 Receptor (CCKA), Cckar (gene 12425), sequence (O08786 whole entry, looked up): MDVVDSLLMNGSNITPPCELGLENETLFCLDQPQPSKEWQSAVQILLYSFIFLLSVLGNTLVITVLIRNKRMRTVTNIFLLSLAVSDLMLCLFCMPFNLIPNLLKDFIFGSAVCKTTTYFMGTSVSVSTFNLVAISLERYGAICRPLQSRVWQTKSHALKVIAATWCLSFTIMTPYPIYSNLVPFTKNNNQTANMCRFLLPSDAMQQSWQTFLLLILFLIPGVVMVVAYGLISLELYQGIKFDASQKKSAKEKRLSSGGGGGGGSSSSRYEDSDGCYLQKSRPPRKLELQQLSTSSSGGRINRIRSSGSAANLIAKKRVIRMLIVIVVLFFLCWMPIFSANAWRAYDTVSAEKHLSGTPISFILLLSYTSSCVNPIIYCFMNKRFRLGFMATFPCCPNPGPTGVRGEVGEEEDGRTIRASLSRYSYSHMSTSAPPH

The subject of experiment [3] is 5-hydroxytryptamine receptor 2C (pig). As to the kind of experiment: NVS_GPCR_p5HT2C: NovaScreen (NVS) G Protein-Coupled Receptor Assay for pig Serotonin, 5-Hydroxytryptamine Receptor 2C (5HT2C) (AID 2283288). In short, it runs like this:
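Radioligand displacement on membranes from pig choroid plexus, detected by filter scintillation counting after 1 h. Tested first at a single 25 uM in duplicate, then in concentration-response for actives; DMSO served as baseline.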

The target of experiment [4] is rat Serotonin, 5-Hydroxytryptamine Receptor 1 (5HT1), Non-Selective Binding, Htr1a (gene 24473) (UniProt P19327). In words: NVS_GPCR_r5HT1_NonSelective: NovaScreen (NVS) G Protein-Coupled Receptor Assay for rat Serotonin, 5-Hydroxytryptamine Receptor 1 (5HT1), Non-Selective Binding (AID 2283286). How it is done: NVS_GPCR_r5HT1_NonSelective is a biochemical, single-readout assay that uses extracted gene-proteins from Rat cortical membranes in a tissue-based cell-free assay. Measurements were taken 1 hour after chemical dosing in a 48-well plate.NVS_GPCR_r5HT1_NonSelective is one of one assay component(s) measured or calculated from the NVS_GPCR_r5HT1_NonSelective assay. It is designed to make measurements of radioligand binding, a form of binding reporter, as detected with scintillation counting signals by Filter-based radiodetection technology.Data from the assay component NVS_GPCR_r5HT1_NonSelective was analyzed into 1 assay endpoint. This assay endpoint, NVS_GPCR_r5HT1_NonSelective, was analyzed in the positive analysis fitting direction relative to DMSO as the negative control and baseline of activity. Using a type of binding reporter, loss-of-signal activity can be used to understand changes in the binding as they relate to the gene Htr1a. Furthermore, this assay endpoint can be referred to as a primary readout, because the performed assay has only produced 1 assay endpoint. To generalize the intended target to other relatable targets, this assay endpoint is annotated to the gpcr intended target family, where the subfamily is rhodopsin-like receptor.
rat Serotonin, 5-Hydroxytryptamine Receptor 1 (5HT1), Non-Selective Binding, Htr1a (gene 24473), sequence (P19327 whole entry, looked up): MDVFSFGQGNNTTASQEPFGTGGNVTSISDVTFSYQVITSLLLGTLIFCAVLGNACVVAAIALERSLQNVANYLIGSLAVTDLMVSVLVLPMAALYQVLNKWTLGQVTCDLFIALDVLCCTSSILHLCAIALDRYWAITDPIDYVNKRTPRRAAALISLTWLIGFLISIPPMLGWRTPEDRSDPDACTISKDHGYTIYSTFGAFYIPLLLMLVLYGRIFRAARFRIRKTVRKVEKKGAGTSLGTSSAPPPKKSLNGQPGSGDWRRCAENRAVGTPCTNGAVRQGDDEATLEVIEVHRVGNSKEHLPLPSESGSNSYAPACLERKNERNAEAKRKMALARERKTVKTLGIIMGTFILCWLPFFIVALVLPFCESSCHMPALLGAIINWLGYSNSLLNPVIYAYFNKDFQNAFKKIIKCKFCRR
Binding assays used specific radioligands (tritiated, iodinated) with non-radioactive competitive displacement ligands in agonist or antagonist protocols (as indicated) and various reference compounds and inhibitors to titrate specific binding to receptors and transporters. Most enzyme assays (CYPs, kinases, phosphatases, proteases, HDACs) used recombinant protein and specific substrates (fluorescence mostly, some colorimetric and radioactive) and inhibitors, followed by a biochemical separation of substrate and product. All assays for the biochemical HTS were initially run in duplicate at a single concentration (10 uM for CYP450 assays and 25 uM for all others). Assay-chemical combinations meeting a pre-defined threshold (e.g., 30% inhibition and other criteria defined below) were then run in singleton concentration-response format with maximum concentration of 20 uM for CYPs and 50 uM for all others. Each assay was run with positive and negative controls, and concurrent controls on every plate. The follow-up (secondary) screen tested active chemical-pairs in concentration series, as well as a few additional assays not tested in the primary screen, some selected negative inactives, and several cases re-run in the concentration series for confirmatory purposes.

The target in experiment [5] is human Opioid Receptor Mu (Opiate Mu), OPRM1 (gene 4988) (UniProt P35372). As to the kind of experiment: NVS_GPCR_hOpiate_mu: NovaScreen (NVS) G Protein-Coupled Receptor Assay for human Opioid Receptor Mu (Opiate Mu) (AID 2283290).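 Also: hits lower bound tracer signal versus DMSO meaning displacement of the ligand.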 The gist of the method:
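Cell-free radioligand binding to membranes from CHO cells expressing the receptor; bound tracer measured by filter-based scintillation counting 2.5 hours after dosing. Loss of signal versus DMSO baseline reflects displacement; primary screen at 25 uM in duplicate, actives followed up in concentration series.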

The target in experiment [6] is rat Adrenergic, Alpha 1, Non-selective Receptor (Adra1), Adra1a (gene 29412) (UniProt P43140). As to the kind of experiment: NVS_GPCR_rAdra1_NonSelective: NovaScreen (NVS) G Protein-Coupled Receptor Assay for rat Adrenergic, Alpha 1, Non-selective Receptor (Adra1) (AID 2283289). The gist of the method: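 Chemicals first screened in duplicate at 25 uM, then actives tested in concentration series up to 50 uM. Binding measured as displacement of radioligand from rat forebrain membrane receptors, 1 h, filtration with scintillation readout; DMSO baseline.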
rat Adrenergic, Alpha 1, Non-selective Receptor (Adra1), Adra1a (gene 29412), sequence (P43140 whole entry, looked up): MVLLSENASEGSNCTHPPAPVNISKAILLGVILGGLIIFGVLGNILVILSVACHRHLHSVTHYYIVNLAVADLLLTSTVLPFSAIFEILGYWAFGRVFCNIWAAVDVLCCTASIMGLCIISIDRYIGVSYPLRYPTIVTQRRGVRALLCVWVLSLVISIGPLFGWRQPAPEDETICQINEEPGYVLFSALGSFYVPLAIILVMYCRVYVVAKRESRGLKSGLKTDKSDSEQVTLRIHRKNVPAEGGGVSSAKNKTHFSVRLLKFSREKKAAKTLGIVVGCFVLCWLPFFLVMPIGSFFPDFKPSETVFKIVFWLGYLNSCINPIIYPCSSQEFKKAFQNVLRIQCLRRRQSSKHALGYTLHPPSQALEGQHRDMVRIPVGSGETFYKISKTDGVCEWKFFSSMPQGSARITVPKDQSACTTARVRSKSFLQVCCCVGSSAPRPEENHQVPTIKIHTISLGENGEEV

The target of experiment [7] is human Orphanin, Opioid Related Nociceptin Receptor 1 (ORL1), OPRL1 (gene 4987) (UniProt P41146). In words: NVS_GPCR_hORL1: NovaScreen (NVS) G Protein-Coupled Receptor Assay for human Orphanin, Opioid Related Nociceptin Receptor 1 (ORL1) (AID 2283283). The gist of the method:
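Cell-free binding using HEK293-derived receptor protein: radioligand displacement measured by filter scintillation 1 hour after dosing. Primary testing at 25 uM in duplicate, followed by singleton concentration series up to 50 uM; DMSO served as negative control.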

In experiment [8] the test system is rabbit Platelet Activating Factor Receptor (PAF), gene 100354046. As to the kind of experiment: NVS_GPCR_rabPAF: NovaScreen (NVS) G Protein-Coupled Receptor Assay for rabbit Platelet Activating Factor Receptor (PAF) (AID 2283287). The gist of the method: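 Rabbit platelet membrane preparation; radioligand displacement read by filter-based scintillation counting 1 h after dosing, loss of signal versus DMSO. Primary screen in duplicate at 25 uM, actives followed up in concentration series.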

The target in experiment [9] is guinea pig Bradykinin Receptor B2 (BK2), BDKRB2 (gene 100135486) (UniProt O70526). As to the kind of experiment: NVS_GPCR_gBK2: NovaScreen (NVS) G Protein-Coupled Receptor Assay for guinea pig Bradykinin Receptor B2 (BK2) (AID 2283292). The gist of the method: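 Guinea pig ileum membrane preparation incubated 1 h with radioligand and test chemical; bound counts measured after filtration. Primary duplicate screening at 25 uM, then singleton concentration series with a 50 uM top dose; DMSO as baseline.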
guinea pig Bradykinin Receptor B2 (BK2), BDKRB2 (gene 100135486), sequence (O70526 whole entry, looked up): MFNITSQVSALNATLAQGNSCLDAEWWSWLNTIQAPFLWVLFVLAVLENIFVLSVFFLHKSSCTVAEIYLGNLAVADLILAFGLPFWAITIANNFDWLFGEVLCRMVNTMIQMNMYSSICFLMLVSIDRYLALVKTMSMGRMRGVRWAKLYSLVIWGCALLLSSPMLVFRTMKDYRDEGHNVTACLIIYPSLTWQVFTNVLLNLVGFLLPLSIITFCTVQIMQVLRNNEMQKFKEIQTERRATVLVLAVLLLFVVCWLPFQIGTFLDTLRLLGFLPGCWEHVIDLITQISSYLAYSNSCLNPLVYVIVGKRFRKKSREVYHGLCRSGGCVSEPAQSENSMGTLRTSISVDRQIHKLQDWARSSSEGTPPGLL

The target in experiment [10] is human Purinergic Receptor P2Y, P2RY1 (gene 5028) (UniProt P47900). In words: NVS_GPCR_hPY2: NovaScreen (NVS) G Protein-Coupled Receptor Assay for human Purinergic Receptor P2Y (AID 2283281). In short, it runs like this:
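Filtration scintillation readout of radioligand displacement on U937 extract, measured 1 h post-dosing. Single 25 uM duplicate screen, then singleton concentration series to 50 uM for chemicals passing threshold; DMSO as baseline.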

Molecules are shown by their SMILES. Inconclusive results are not listed. Activity calls are given as the source filed them. The calls were made as follows: active = hit-call score of the fitted dose curve at least 0.9, where 1 is the maximum; inconclusive = response in the unintended direction; inactive = score below 0.9.

human Thromboxane A2 Receptor (TXA2), TBXA2R (gene 6915), sequence (P21731 whole entry, looked up): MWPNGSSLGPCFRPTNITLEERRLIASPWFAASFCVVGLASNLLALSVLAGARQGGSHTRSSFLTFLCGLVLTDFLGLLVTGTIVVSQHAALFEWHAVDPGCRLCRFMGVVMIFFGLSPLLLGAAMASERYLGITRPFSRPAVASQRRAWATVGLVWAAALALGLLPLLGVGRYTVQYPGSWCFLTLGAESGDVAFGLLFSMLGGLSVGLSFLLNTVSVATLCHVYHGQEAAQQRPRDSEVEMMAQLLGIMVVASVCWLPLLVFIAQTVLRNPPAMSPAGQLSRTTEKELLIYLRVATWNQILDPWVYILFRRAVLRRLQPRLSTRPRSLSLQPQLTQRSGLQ
human Orphanin, Opioid Related Nociceptin Receptor 1 (ORL1), OPRL1 (gene 4987), sequence (P41146 whole entry, looked up): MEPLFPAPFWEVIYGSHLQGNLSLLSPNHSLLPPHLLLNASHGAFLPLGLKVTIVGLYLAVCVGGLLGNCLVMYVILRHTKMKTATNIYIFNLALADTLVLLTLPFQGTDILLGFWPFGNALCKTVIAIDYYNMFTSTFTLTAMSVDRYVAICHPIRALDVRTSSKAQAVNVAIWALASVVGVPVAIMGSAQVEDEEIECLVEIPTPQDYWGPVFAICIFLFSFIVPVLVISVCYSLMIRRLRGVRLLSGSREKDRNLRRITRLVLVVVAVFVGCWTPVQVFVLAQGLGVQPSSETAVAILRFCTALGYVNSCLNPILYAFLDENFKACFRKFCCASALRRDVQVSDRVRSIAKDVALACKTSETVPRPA
human Opioid Receptor Mu (Opiate Mu), OPRM1 (gene 4988), sequence (P35372 whole entry, looked up): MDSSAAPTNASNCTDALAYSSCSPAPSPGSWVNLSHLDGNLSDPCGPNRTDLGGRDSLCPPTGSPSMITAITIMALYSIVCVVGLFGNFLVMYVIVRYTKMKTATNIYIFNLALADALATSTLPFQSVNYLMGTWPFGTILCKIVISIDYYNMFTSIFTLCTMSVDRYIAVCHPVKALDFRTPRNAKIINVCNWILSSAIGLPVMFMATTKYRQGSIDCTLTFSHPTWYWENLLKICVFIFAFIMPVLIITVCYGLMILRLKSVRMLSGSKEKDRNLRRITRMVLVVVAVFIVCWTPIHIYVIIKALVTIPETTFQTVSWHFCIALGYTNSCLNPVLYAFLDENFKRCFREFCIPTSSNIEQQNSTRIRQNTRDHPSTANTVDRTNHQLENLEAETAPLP
human Purinergic Receptor P2Y, P2RY1 (gene 5028), sequence (P47900 whole entry, looked up): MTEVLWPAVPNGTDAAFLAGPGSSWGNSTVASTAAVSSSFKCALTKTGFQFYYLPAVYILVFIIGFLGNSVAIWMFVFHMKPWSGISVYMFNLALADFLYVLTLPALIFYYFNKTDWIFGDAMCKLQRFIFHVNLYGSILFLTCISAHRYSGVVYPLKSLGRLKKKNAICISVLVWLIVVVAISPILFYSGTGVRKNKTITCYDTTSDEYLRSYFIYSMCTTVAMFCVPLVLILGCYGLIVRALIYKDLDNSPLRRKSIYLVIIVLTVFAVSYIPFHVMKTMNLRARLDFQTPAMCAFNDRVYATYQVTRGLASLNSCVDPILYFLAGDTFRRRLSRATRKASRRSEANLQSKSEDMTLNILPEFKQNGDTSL

As usually defined, the AC50 is the concentration giving half of the maximal activity seen. On to `CC(C)C(=O)Nc1ccc([N+](=O)[O-])c(C(F)(F)F)c1`, for which the AC50 in experiment [1] was 4.96 µM (active). In addition, the compound was called inactive in experiment [2] and in [3]. Regarding `CCn1nc(C)c2c1C(=O)NCC(c1ccc(O)cc1)=N2`, the half-maximal activity concentration (AC50) in experiment [1] was 14.4 µM (active). Besides, the compound was called inactive in experiment [4], in experiment [3] and in [5]. Turning to `O=S(=O)(O)c1ccc(N=Nc2c(O)ccc3cc(S(=O)(=O)O)ccc23)cc1`, in experiment [4], the AC50 is 12.4 µM (active). The result in [6] was inactive. Regarding `O=C(O)c1ccc2c(c1)nc(C(=O)NC1CCN(C3CC3)CC1)n2Cc1cc(-c2ccc(Cl)s2)on1`, the call in experiment [4] was inactive. On the same count and under the same terms, then `CCCCCCCC1CCC(=O)O1` (centres undefined), with “inactive”. In the case of `C=CCc1cc(S(=O)(=O)c2ccc(O)c(CC=C)c2)ccc1O`, the AC50 in experiment [1] is 6.66 µM (active); in experiment [8] it was 20 µM (active); in experiment [3], 7.68 µM (active); in [5], 4.83 µM (active). The compound was called inactive in experiment [7]. As for `OCCOCCOCCO`, the call in experiment [7] was inactive.

With `COc1cc(C(C)C)c2c(c1)S(=O)(=O)N(COc1cc(=O)n3cccc(OCCN4CCCCC4)c3n1)C2=O`, the AC50 in [6] is 3.1 µM (active). In addition, the result in [5] was inactive.

`COCc1nnc(-c2ccc[n+]([O-])c2)n1-c1c(Cl)c(Cl)cc2[nH]c(=O)c(=O)[nH]c12`: in experiment [3], the outcome was inactive. For `c1ccc(C(O[C@@H]2CCCN(CCc3ccc4c(c3)OCO4)C2)c2ccccc2)cc1`, the AC50 in experiment [4] was 9.62 µM (active); in [3], 5.08 µM (active); in experiment [5], 5.65 µM (active). The result in experiment [9] was inactive. Consider `CNC(C)=O`, for which the compound was called inactive in [9].

For `CCCCCCCCCCCCCCCCOS(=O)(=O)O`, the AC50 in experiment [10] is 5.47 µM (active); in experiment [1], 12.5 µM (active); in experiment [5], 4.11 µM (active). As for `CCCOc1ccc(S(=O)(=O)N2CCN(CC)CC2)cc1-c1nc2c(CC)n(Cc3ccccn3)nc2c(=O)[nH]1`, the AC50 in experiment [8] was 6.42 µM (active); in experiment [6], 0.402 µM (active).

In the case of `CCN(CC)C(=S)SSC(=S)N(CC)CC`, the AC50 in [7] was 14 µM (active). In addition, the compound was classed as inactive in [5].

For `C=CN1CCCC1=O`, the outcome in experiment [5] was inactive. Same read-out and setting: the value for `CCCCCCCCCCCCCCO` was “inactive”. For `CCCCCCCCCC`, the compound was called inactive in experiment [8], in [3], in experiment [5] and in [9]. On to `O=C(O)[C@H](O)[C@@H](O)C(=O)O`, for which the result in [5] was inactive. Consider `Cc1cccc(O)c1C`, for which the compound was called inactive in experiment [1]. With `c1ccc2cc3ccccc3cc2c1`, the compound was classed as inactive in [5]. Take `COc1cc2c(c(OC)c1OC)-c1ccc(OC)c(=O)cc1[C@@H](NC(C)=O)CC2`: the AC50 in experiment [8] is 17.1 µM (active). In the case of `Cc1nccn1-c1ccc(Sc2cccc(C3(C(N)=O)CCOCC3)c2)cc1`, the AC50 in experiment [8] was 15.8 µM (active).

For the compound `CCCCCCCC/C=C\CCCCCCCC(=O)OC[C@@H](O)[C@H]1OC[C@H](O)[C@H]1O`, the AC50 in experiment [1] is 25 µM (active). Moreover, in experiment [5], the outcome was inactive. On to `OCc1c[nH]c2ccccc12`, for which the compound was called inactive in experiment [1]. Still for that read-out and setting: the value for `CC[C@H](C)C(=O)O[C@H]1C[C@H](O)C=C2C=C[C@H](C)[C@H](CC[C@@H](O)C[C@@H](O)CC(=O)O)[C@H]21` was “inactive”. Take `CCc1ccc(O)c(C(C)(C)C)c1`: the outcome in experiment [6] was inactive. As to `CCCCOC(=O)c1ccccc1`, the compound was classed as inactive in [1].

Values taken from PubChem BioAssay (EPA / NIEHS).
